Nrf2 ARE act – activates Nrf2 signaling; AREc32 ARE-luciferase reporter (MCF7-derived line), luminescence, 24 h; Potency, µM (series often up to 46.1 µM), actives largely listed as activators; 0.31% of 410,000 active; AID 624171; further: nearly all actives have a fitted effect of over 65% in size
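ARE activation measured as luciferase luminescence (Steady-Glo, 30 min RT) in AREc32_Fluc cells after 24 hr compound exposure at 37 deg C, 5% CO2; cells seeded overnight at 1000/well in OPTI-MEM, 5% FBS.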
Epigenetic reg – regulators of epigenetic silencing causing reporter derepression in mouse cells | murine LDR cells, GFP reporter derepression, 30 h | 0.2% of 280,000 active | Potency, µM (top dose mostly 53.9 µM), hits mostly activators; further: nearly all actives have a fitted effect of over 60% in size
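Derepression of a silenced CMV-GFP reporter in murine LDR cells is scored by enumerating GFP-positive cells with a laser-scanning microplate cytometer after 30 hours of treatment at 37 C.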
A549 tox – counter-screen for Nrf2 inhibitors: cytotoxicity in A549 cells; 0.16% of 390,000 active; A549 ARE-Fluc cells, CellTiter-Fluor viability, 18-24 h; Potency, µM (top dose mostly 46 µM), most hits filed as inhibitors; AID 504648
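A549 ARE_Fluc cells in 5% FBS OPTI-MEM were exposed to compounds in concentration-response for 18-24 h at 37 deg C. Viability was read by CellTiter-Fluor fluorescence (Ex 405/Em 525) after 30 min, before the luciferase read.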
PINK1 modulator – PINK1 expression modulation | 0.2% of 410,000 active | Potency, µM (doses to about 76.6 µM), actives largely listed as activators | PINK1 immunofluorescence, high-content cytometry, 24 h; active means well fitted activation curve with a large enough effect; inconclusive means small, poorly fitted or top-dose-only effect; cell line not stated here; further: nearly all actives have a fitted effect of over 65% in size
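A stable cell line was treated with compounds at 5 concentrations for 24 hours, with CCCP as control. PINK1 levels and mitochondrial localization were measured by immunofluorescence with mitochondrial, cell and nuclear markers after fixation, read by laser-scanning cytometry.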
Nrf2 inh – blocks Nrf2 signaling; A549 ARE-Fluc reporter, luciferase luminescence, 18-24 h; Potency, µM (doses to about 46 µM), hits mostly inhibitors; 2.1% of 360,000 active; further: nearly all actives have a fitted effect of over 60% in size
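A549 ARE_Fluc cells (5000/well, 5% FBS OPTI-MEM) pre-incubated 2 h, then treated with compounds 18-24 h at 37C/5% CO2 in concentration-response. CellTiter-Fluor viability read first; BugLite luciferase luminescence after 15 min at room temperature gives Nrf2 activity.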
Each line names hits and unclear results; the compound was inactive in the other large screens. Only some compounds are listed: those with a hit (about 2.4% of all), similar ones and a draw of the others. Unless noted, the call rests on the fitted dose curve; in most records, active means well fitted curve in the direction sought with a large enough effect; inconclusive means small, poorly fitted or top-dose-only effect, or another doubt; inactive means no such curve, though single readings can be large; an effect the other way counts as inactive or inconclusive.

O=C(c1ccc(CSc2nc3ccncc3[nH]2)cc1)N1CCN(c2cccc(Cl)c2)CC1	Nrf2 inh 20.6µM
O=[N+]([O-])c1cccc(C2=N[C@@H](Cc3ccccc3)CO2)c1	none (no result: Nrf2 ARE act, A549 tox, PINK1 modulator, Nrf2 inh)
CCOC(=O)c1c(-c2ccc(C)o2)csc1NC(=O)CSc1nncs1	Epigenetic reg inconclusive, Nrf2 inh 21µM
Cc1cc(C)n2nc(C(=O)NCC3Cc4cccc(-c5ccc(S(C)(=O)=O)cc5)c4O3)cc2n1 (stereo unspecified)	none (no result: Nrf2 ARE act, Epigenetic reg, A549 tox, Nrf2 inh)
Cc1nc(NCc2c(F)cccc2F)sc1-c1ccn(CCN2CCOCC2)n1	none (no result: Nrf2 ARE act, Epigenetic reg, A549 tox, Nrf2 inh)
COc1[nH]c(/N=C/c2ccco2)c(C#N)c1C#N	none (no result: Nrf2 ARE act, Epigenetic reg)
CC(C)=NOCc1ccc(-c2cc(-c3ccccc3)no2)cc1	none (no result: Nrf2 ARE act, A549 tox, PINK1 modulator, Nrf2 inh)
CC(=O)Nc1ccc(SCC(c2ccccc2)N2CCN(C)CCC2=O)cc1 (stereo unspecified)	Nrf2 inh inconclusive (no result: Nrf2 ARE act, Epigenetic reg, PINK1 modulator)
Cc1ccc2c(=O)c(C(=O)c3ccccc3)cn(CC(=O)NCc3ccccc3)c2n1	none
Cc1cc(C)cc(C(=O)NCCn2cc(C(=O)N3CCSCC3)nn2)c1	none (no result: Nrf2 ARE act, Epigenetic reg, A549 tox, Nrf2 inh)
COc1cc(OC)cc(C(=O)N[C@H](C(=O)Nc2nc3c(s2)CCCC3)C(C)C)c1	Nrf2 inh 23µM
COc1ccc(NC(=O)N2CCC(C(=O)c3ccc(F)cc3)CC2)cc1	none
CC(=O)c1cccc(NS(=O)(=O)c2cc3c(cc2C)N(C(C)=O)CCO3)c1	A549 tox inconclusive, Nrf2 inh 18µM
NC(N)=NC(N)=NCCc1ccccc1	Nrf2 inh 13µM
O=C(Nc1ccc(Cl)c(Cl)c1)c1ccc(Cn2cc(Cl)cn2)cc1	A549 tox inconclusive, PINK1 modulator inconclusive, Nrf2 inh inconclusive
Nc1ccc(/C=C/c2ccnc3ccccc23)cc1	none (no result: Nrf2 ARE act, Epigenetic reg, A549 tox, Nrf2 inh)
COc1ccc2c(c1)OC(=O)CC2c1ccc2c(c1)OCO2 (stereo unspecified)	none (no result: Nrf2 ARE act, A549 tox, PINK1 modulator, Nrf2 inh)
Cc1cnc(SCC2CCCO2)nc1C1CCCN(Cc2nc(-c3ccccc3)cs2)C1 (stereo unspecified)	none (no result: Nrf2 ARE act, Epigenetic reg, A549 tox, Nrf2 inh)
COC(=O)c1ccc(NC(=O)Nc2ccc([N+](=O)[O-])cc2)cc1	PINK1 modulator 35µM (no result: Epigenetic reg)
CCCNS(=O)(=O)c1ccc(CCC(=O)Nc2cc(Cl)ccc2Oc2ccccc2)cc1	A549 tox inconclusive, Nrf2 inh 16µM
Oc1cccc2ccc(Nc3ccccn3)nc12	A549 tox 4.11µM, PINK1 modulator inconclusive, Nrf2 inh inconclusive
Cc1ccc(NC(=O)C(=O)NCC(c2cccnc2)N2CCc3ccccc3C2)cc1 (stereo unspecified)	Epigenetic reg 22µM, Nrf2 inh inconclusive
O=C(Nc1c2c(nn1-c1ccc(Cl)cc1)CS(=O)(=O)C2)c1ccc(Br)cc1	PINK1 modulator 32µM (no result: Nrf2 inh)
CC(C)(C)NC(=O)NC(=O)CN1CCN(c2ccc(O)cc2)CC1	Nrf2 inh 20.6µM
N#CC(C#N)=C(Nc1ccc(F)cc1)SCc1cccc(F)c1	Nrf2 ARE act inconclusive, A549 tox inconclusive, PINK1 modulator inconclusive, Nrf2 inh 4.61µM
Cc1cc2c(c(-c3ccc(Cl)cc3)c1)OC(CNC(=O)Cc1c(C)noc1C)C2 (stereo unspecified)	none (no result: Nrf2 ARE act, Epigenetic reg, A549 tox, Nrf2 inh)
CC(C)c1ccc(/C=C/C(=O)Nc2ccc(CN3CCOCC3)cc2)cc1	A549 tox inconclusive, Nrf2 inh 23µM
CC(C)(C)CN1CCN(Cc2nc(-c3ccc(F)cc3)cs2)CC1CCO (stereo unspecified)	Nrf2 inh 21µM (no result: Epigenetic reg)
O=C(NNC(=S)Nc1cccc(C(F)(F)F)c1)c1cccc(Cl)c1	PINK1 modulator 16µM, Nrf2 inh inconclusive
Brc1cc(Cc2nnc(-c3ccccc3)o2)c(Br)s1	Nrf2 ARE act 8.9µM, Nrf2 inh inconclusive
CCN1C(=O)c2ccccc2S(=O)(=O)c2ccc(C(=O)NCc3ccccc3OC)cc21	none
Cc1cccc(NC(=O)C2CCN(S(=O)(=O)c3ccc4c(c3)OCCO4)CC2)n1	Nrf2 inh inconclusive (no result: Epigenetic reg)
O=C(/C=C/c1ccccc1)NC(=S)NNC(=O)c1cnccn1	Nrf2 inh 7.3µM
N#Cc1ccsc1NC(=O)c1ccc(Cl)c([N+](=O)[O-])c1	PINK1 modulator 32µM
CCN(CC)c1ccc(/C=C/c2cc(-c3ccccc3)c3ccccc3n2)cc1	Epigenetic reg 3.16µM, A549 tox inconclusive
O=C(NCCc1cccs1)c1ccc(Cn2c(SCc3ccc(F)cc3)nc3cccnc32)cc1	A549 tox inconclusive, Nrf2 inh 18.4µM
COc1ccc(C(=O)Oc2cc(/C=N/NS(=O)(=O)c3ccccc3)ccc2OC)cc1	none (no result: Nrf2 inh)
COc1ccc(-c2nc3cnc(N4CCOCC4)nc3n(-c3ccc(OC)cc3)c2=O)cc1	none (no result: Nrf2 ARE act, Epigenetic reg, A549 tox, Nrf2 inh)
COc1ccc(-n2nnnc2SCC(=O)Nc2nc3c(s2)CCCC3)cc1	Nrf2 inh 16µM
Cc1ccc2nc(-c3ccc(O)c(O)c3)cn2c1	PINK1 modulator inconclusive, Nrf2 inh inconclusive (no result: Epigenetic reg)
O=C(c1ccc2n[nH]nc2c1)N1CCN(c2ccc(C(F)(F)F)cn2)CC1	Nrf2 inh 15µM (no result: Epigenetic reg)
CCOC(=O)c1ccc(NS(=O)(=O)c2ccc3c(c2)CCN3C(=O)CC)cc1	Nrf2 inh 26µM
Cc1ccc(NC(=O)CSc2ncnc3ccccc23)cc1S(=O)(=O)N1CCOCC1	Nrf2 inh 23.1µM
Cc1ccc(C)c(N2CCN(CCCNC(=O)Cn3c(-c4cccs4)cc4ccccc43)CC2)c1	A549 tox inconclusive, Nrf2 inh inconclusive
Cc1cc(C)cc(-c2cc3c(c(-c4c(O)c(-c5cc(C)cc(C)c5)cc5c4CCCC5)c2O)CCCC3)c1	none (no result: Nrf2 ARE act, A549 tox, PINK1 modulator, Nrf2 inh)
O=C1NC(=S)S/C1=C\c1ccc(SCc2ccccc2)o1	A549 tox inconclusive, PINK1 modulator inconclusive, Nrf2 inh 20.6µM
COc1ccc(-c2cn3c(n2)sc2cc(C(=O)NCc4ccccc4)ccc23)cc1	none
CC(=O)Nc1ccc(S(=O)(=O)N2CCC(n3c(C(F)(F)F)nc4cccnc43)CC2)cc1	none
CC(=O)N1CCc2c(sc3c2c(=O)n(Cc2ccccc2)c(=O)n3Cc2cccc(Cl)c2)C1	Nrf2 inh 21µM
O=C(CCC1N=C2c3ccccc3N=C(SCc3ccc(F)cc3)N2C1=O)NCc1ccc(F)cc1 (stereo unspecified)	none (no result: Nrf2 inh)
O=C(Nc1cccc(-c2nnc(-c3ccccc3)o2)c1)c1ccc(Br)o1	A549 tox inconclusive, Nrf2 inh 23µM (no result: PINK1 modulator)
COc1ccc(Nc2cnn(-c3nc4ccccc4s3)c(=O)c2Cl)cc1	Nrf2 ARE act 10µM, PINK1 modulator inconclusive, Nrf2 inh inconclusive
COc1ccc2cc(CNc3ccc(C)cc3)c(=O)n(CC(=O)Nc3cccc(C(F)(F)F)c3)c2c1	none
Cc1c2cnn(CC(=O)N3CCN(c4ccc(F)cc4)CC3)c(=O)c2c(C)n1Cc1ccc(F)cc1	Nrf2 inh inconclusive
Cc1ccc(C(=O)Nc2ccccc2)cc1S(=O)(=O)Nc1ccccc1	Nrf2 inh inconclusive
COc1ccc(NC(=O)CCn2cnnn2)cc1	none (no result: Nrf2 inh)
O=C(CSc1c2c(nc3cc(Cl)ccc13)CCCC2)NCCCN1CCOCC1	none
